Compound activity as filed in PubChem.
HCMV antiviral: inhibitors of human cytomegalovirus; HFF cells, HCMV-luciferase reporter, 72 h; hits give low values; activity change, negative = inhibition, % at 57.5 µM; 410,000 tested, 4.5% active; in the data active = activity change below about -60%; inconclusive = no clear call, values can overlap the other calls; inactive = above about -39%
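Human foreskin fibroblasts infected with luciferase-reporter HCMV at MOI 1 PFU/cell, compounds at two doses. Luciferase measured 72 h post infection; normalized to buffer-only basal and Salinomycin (10uM) controls.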
FMDV antiviral: antivirals against foot and mouth disease virus. FMDV antiviral cell-based qHTS. Potency, µM (doses to about 57.9 µM), without a hit: at the highest dose activity change, negative = inhibition, actives largely listed as inhibitors. 410,000 tested, 1.2% active. AID 1159524; calls by dose curve; tested in HEK293T cells; note: read-out not given here; potency is the fitted concentration of half-maximal effect; nearly all actives have a fitted effect of over 45% in size
Sm TGR inh: S. mansoni TGR enzyme inhibition; purified TGR, DTNB reduction, TNB absorbance 405 nm; Q962Y6; 360,000 tested, 3% active; Potency, µM (top dose mostly 114 µM), without a hit: top-dose activity change, negative = inhibition, hits mostly inhibitors; AID 485364; note: potency is the fitted concentration of half-maximal effect; nearly all actives have a fitted effect of over 60% in size
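TGR 20 nM + NADPH 100 uM (dispensed conc.), cpd preinc 15 min RT; start with NADPH (500 uM addition) then DTNB (15 mM addition). Kinetic TNB absorbance, 405 nm filter. Four-parameter Hill fit across titration.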
VACV mCherry inh: vaccinia inhibition (mCherry reporter) | Vaccinia virus mCherry reporter infection, fluorescence | Potency, µM (highest dose often 36.5 µM), for the others: top-dose activity change, negative = inhibition, actives largely listed as inhibitors | 310,000 tested, 0.63% active | AID 720579; calls by dose curve; tested in A549 cells; note: potency is the fitted concentration of half-maximal effect; nearly all actives have a fitted effect of over 35% in size
Vaccinia Venus: vaccinia inhibition (Venus reporter); Potency, µM (top dose mostly 36.5 µM), for the others: at the highest dose activity change, negative = inhibition, most hits filed as inhibitors; AID 720580; 330,000 tested, 0.46% active; Vaccinia virus Venus reporter expression, fluorescence; calls by dose curve; tested in A549 cells; note: potency is the fitted concentration of half-maximal effect; nearly all actives have a fitted effect of over 30% in size
HCV inhibitor: blocks hepatitis C virus; AID 651820; Potency, µM (highest dose often 41.8 µM), without a hit: at the top dose activity change, negative = inhibition, usual class: inhibitors; Huh7.5.1 HCVcc-Cre infection, luciferase reporter, 44 h; 340,000 tested, 3.4% active; note: potency is the fitted concentration of half-maximal effect
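Cells (1,000/well) were plated 4 h before compound, then infected with HCVcc-Cre virus (~0.5 moi). After 44 h further culture, infection was read as luciferase luminescence following a 15 min substrate incubation at room temperature.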
Starred values were filed as active, the others as inactive; [ ] = remark or other dose. In the library only some 9.3% were active in any assay of this set; here they are far more common. Unless noted, calls come from the whole dose curve; as a rule, active = well fitted curve in the direction sought with a large enough effect; inconclusive = small, poorly fitted or top-dose-only effect, or another doubt; inactive = no such curve, though single readings can be large; an effect the other way counts as inactive or inconclusive. % is set by controls: 0 for no effect and ±100 for the full control effect.

What do the screens show for `COc1ccc(N2C(=O)[C@@H]3[C@H](C2=O)[C@H]2c4ccccc4C=CN2[C@@H]3C(C)=O)cc1`?
HCMV antiviral: -33; FMDV antiviral: -25%; Sm TGR inh: 40µM*; VACV mCherry inh: inactive; Vaccinia Venus: 3%; HCV inhibitor: 26%

How did Cc1nc2c(C)cccc2c2c1CCN2c1ccccc1F do in these assays?
HCMV antiviral: inconclusive; FMDV antiviral: inconclusive; Sm TGR inh: 2%; VACV mCherry inh: inactive; Vaccinia Venus: -1%; HCV inhibitor: inconclusive

How did COc1ccc(OCC(=O)Nc2ccc3c(c2)nc(CCN2CCC(C)CC2)n3C)cc1 do in these assays?
HCMV antiviral: -27; FMDV antiviral: 11%; Sm TGR inh: -5%; HCV inhibitor: 16%

How did Cc1onc(-c2c(F)cccc2Cl)c1C(=O)Nc1nccs1 do in these assays?
HCMV antiviral: inconclusive; FMDV antiviral: -28%; Sm TGR inh: -15%; VACV mCherry inh: -20%; Vaccinia Venus: -14%; HCV inhibitor: -15%

How did Cc1sc2ncn(CCn3cnc4sc(C)c(C)c4c3=O)c(=O)c2c1C do in these assays?
HCMV antiviral: inconclusive; FMDV antiviral: 20µM*; Sm TGR inh: -3%; Vaccinia Venus: -15%; HCV inhibitor: inconclusive

Results for O=C(Nc1ccc(Cl)cc1)Nc1nnc(CSCc2ccccc2Cl)s1 ?
HCMV antiviral: -91*; FMDV antiviral: inconclusive; Sm TGR inh: -8%; HCV inhibitor: inconclusive

Results for CCN1CCN(CCNC(=O)C2CCCN(Cc3nc(-c4cccc(Cl)c4)oc3C)C2)CC1 (configuration not stated) ?
HCMV antiviral: inconclusive; FMDV antiviral: 0%; Sm TGR inh: -1%; VACV mCherry inh: -11%; Vaccinia Venus: -7%; HCV inhibitor: 10µM*

Results for COCC1CCN(C(=O)c2ccc3oc(CCc4ccccc4)nc3c2)C1 (configuration not stated) ?
HCMV antiviral: 6; FMDV antiviral: 59%; VACV mCherry inh: 12%; Vaccinia Venus: -4%

What do the screens show for `CCCC(=O)Nc1ccc(C=C(C(C)=O)C(C)=O)cc1`?
HCMV antiviral: 44; FMDV antiviral: 22µM*; Sm TGR inh: inconclusive; VACV mCherry inh: -21%; Vaccinia Venus: -20%; HCV inhibitor: 17%

What do the screens show for `N=c1n(Cc2ccccc2)c2ccccc2n1CC(O)COc1ccc(Cl)cc1Cl` (configuration not stated)?
HCMV antiviral: -101*; FMDV antiviral: 35µM*; Sm TGR inh: 8%[57.1 µM]; VACV mCherry inh: inconclusive; Vaccinia Venus: inconclusive; HCV inhibitor: 11µM*

Results for CCN(CC)c1ccc(/C=N/Nc2nc(C)cc(=O)[nH]2)c(O)c1 ?
HCMV antiviral: -98*; FMDV antiviral: 15%; Sm TGR inh: 4%; VACV mCherry inh: 0.89µM*; Vaccinia Venus: inconclusive; HCV inhibitor: 4µM*

How did CCc1ccc(N2CC(C(=O)N3CCCC3)CC2=O)cc1 (configuration not stated) do in these assays?
HCMV antiviral: 12; FMDV antiviral: 25%; Sm TGR inh: 0%; VACV mCherry inh: inactive; Vaccinia Venus: -14%; HCV inhibitor: 2%

What do the screens show for `CCN(CC(=O)NCc1ccc(Cl)cc1)C(=O)/C=C/c1ccccc1`?
HCMV antiviral: -18; FMDV antiviral: -5%; Sm TGR inh: -3%; VACV mCherry inh: 5%; Vaccinia Venus: 0%; HCV inhibitor: -21%

What do the screens show for `CCOC(=O)c1sc(NC(=O)c2cccc(S(=O)(=O)N3CCc4ccccc43)c2)c(C#N)c1C`?
HCMV antiviral: -99*; FMDV antiviral: inconclusive; Sm TGR inh: 0%; HCV inhibitor: 10µM*

What do the screens show for `CCCN(CCC)CCNC(=O)c1cc2c(=O)n(C)c3ccccc3c2n1C`?
HCMV antiviral: 11; FMDV antiviral: -8%; Sm TGR inh: 50µM*; VACV mCherry inh: -15%; Vaccinia Venus: -11%; HCV inhibitor: inconclusive

How did CCN1CCN(C(=O)CS(=O)Cc2nc(-c3cccc(C)c3)oc2C)CC1 (configuration not stated) do in these assays?
HCMV antiviral: -25; FMDV antiviral: -5%; Sm TGR inh: 40µM*; VACV mCherry inh: 0%; Vaccinia Venus: -10%; HCV inhibitor: 1%

Results for O=C(CN1CCOCC1)N/N=C/c1ccccc1 ?
HCMV antiviral: 43; FMDV antiviral: 0%; Sm TGR inh: 1%; VACV mCherry inh: -3%; Vaccinia Venus: -11%; HCV inhibitor: inconclusive

Results for Cn1cc(/C=N/n2cnc3scc(-c4ccccc4)c3c2=O)c2ccccc21 ?
HCMV antiviral: -17; FMDV antiviral: -17%; Sm TGR inh: -29%; VACV mCherry inh: inconclusive; Vaccinia Venus: inconclusive; HCV inhibitor: 6.3µM*

How did CN(C)NC(=S)NC1CC2CCC1C2 (configuration not stated) do in these assays?
HCMV antiviral: -61*; FMDV antiviral: 3%; Sm TGR inh: 7%; HCV inhibitor: 20%

How did Cc1cc(C)c(S(=O)(=O)N2CCN(CCN3C(=O)c4cccc5cccc(c45)C3=O)CC2)cc1[N+](=O)[O-] do in these assays?
Sm TGR inh: 0%; HCV inhibitor: 2%[0.335 µM]

Results for CCOc1ccc(NC2=CC(=O)C(=O)c3ccccc32)cc1 ?
HCMV antiviral: inconclusive; FMDV antiviral: 7%; VACV mCherry inh: inconclusive; Vaccinia Venus: inconclusive; HCV inhibitor: inconclusive

Results for Cc1cc(O)c2c3c(c(=O)oc2c1)CCC(C)C3 (configuration not stated) ?
HCMV antiviral: inconclusive; FMDV antiviral: -2%; Sm TGR inh: 0%; HCV inhibitor: 8.9µM*

Results for Nc1nc2ccc(Cc3ccncc3)cc2s1 ?
HCMV antiviral: 40; FMDV antiviral: 45%; Sm TGR inh: 5%; VACV mCherry inh: -3%; Vaccinia Venus: -10%; HCV inhibitor: 2%

How did Nc1nnc(SCc2ccc(F)cc2)s1 do in these assays?
HCMV antiviral: -14; FMDV antiviral: 26%; Sm TGR inh: 8%; HCV inhibitor: 10%

What do the screens show for `O=C(NC1CCCC1)C1CCN(C(=O)NCc2ccccc2)CC1`?
HCMV antiviral: -63*; FMDV antiviral: -22%; Sm TGR inh: 11%; HCV inhibitor: 3%

How did S=C(c1ccc(-c2ccccc2)cc1)N1CCOCC1 do in these assays?
HCMV antiviral: -83*; FMDV antiviral: 3%; Sm TGR inh: 12%; VACV mCherry inh: -1%; Vaccinia Venus: -6%; HCV inhibitor: -4%

Results for COc1cc(/C=C2/OC(=O)c3cc([N+](=O)[O-])ccc32)cc(OC)c1OC ?
HCMV antiviral: 59; FMDV antiviral: -24%; HCV inhibitor: 1%

Results for CC(C)Cn1c(SCC(=O)NC(=O)NC2CCCC2)nc2ccccc21 ?
HCMV antiviral: -39; FMDV antiviral: inconclusive; Sm TGR inh: -6%; VACV mCherry inh: inconclusive; Vaccinia Venus: -21%; HCV inhibitor: 11µM*
